Results on three compounds are retold here after PubChem BioAssay AID588442 (The Scripps Research Institute Molecular Screening Center, 2011).

Entries with a potency or affinity are not part of this list. A number with no mark means an inactive call.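 The calls were made as follows: active = EC50 of 10 µM or lower; inactive = EC50 above 10 µM or not measured.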

The nature of the assay: optical interference in Abeta FP readout, dose response, artefact control for IDE activator project, biochemical, fluorescence polarization (AID 588442). Conditions: FP artifact counterscreen, fluorescein-Abeta, no enzyme activity. For orientation: In fluorescence polarisation assays a small probe gives low polarisation when free and higher when bound to something large.
In general, EC50 refers to the concentration at which the effect is half-maximal. With `C#CCOCCOCCOCCNc1nc(N2CCN(C(=O)CCCCCCCCCCNC(=O)Cn3cc(CCCCCN)nn3)CC2)nc(N2CCN(C(=O)CCCCCCCCCCNC(=O)Cn3cc(C[C@@H](C)O)nn3)CC2)n1`, the EC50 is > 54.7 µM.

`C#CCOCCOCCOCCNc1nc(N2CCN(C(=O)CCCCCCCCCCNC(=O)[C@H]([C@@H](C)CC)n3cc(CCCCCN)nn3)CC2)nc(N2CCN(C(=O)CCCCCCCCCCNC(=O)[C@H]([C@@H](C)CC)n3cc(CCCCN=C(N)N)nn3)CC2)n1`: the EC50 is > 55.9 µM.

With `C#CCOCCOCCOCCNc1nc(N2CCN(C(=O)CCCCCCCCCCNC(=O)Cn3cc(CCCCCN)nn3)CC2)nc(N2CCN(C(=O)CCCCCCCCCCNC(=O)[C@H]([C@@H](C)CC)n3cc(CCCCCN)nn3)CC2)n1`, the EC50 was > 55.9 µM.
